Here are results for 73 compounds from publication PMC4552634, “A New Set of Chemical Starting Points with Plasmodium falciparum Transmission-Blocking Potential for Antimalarial Drug Discovery” (PLoS ONE, 2015).

The experiment deals with P. falciparum stage V gametocytes. Further details: BacTiter-Glo ATP luminescence viability of purified stage V gametocytes in 384-well plates, per cent inhibition versus DMSO. As to conditions: 48 h, 5 µM, inhibitor.

Like-named read-outs stand apart in the source and are kept apart here. About 3,200 (25%) of roughly 13,000 compounds showed an effect of 50% or more. This is one part of the list.

In the case of `N=C(N)c1ccc(C(=O)Nc2cccc(C(=N)N)c2)cc1` [TCMDC-137804], the “% Inhibition” value is recorded as 7.039%. For the compound `Cc1cc(OCc2ccccc2)c(OCc2ccccc2)cc1C(O)CN(C)Cc1ccccc1` (stereo not shown) [TCMDC-131246], the “% Inhibition” value is 18.13%. `Cc1cccc2[nH]c(-c3ccc(-c4cccc(NC(=O)Nc5ccsc5)c4)cc3)nc12` [TCMDC-133217]: the “% Inhibition” value is given as -11.37%. On to `COc1cc2c(cc1S(=O)(=O)c1ccc(NC(=O)c3ccc4ccccc4c3)cc1)CCN(C)CC2` [TCMDC-133792], for which the “% Inhibition” value is on record as 8.081%.

With `O=C(N[C@@H](Cc1ccccc1)[C@H](O)CNCCC(F)(F)F)c1cccc(CCC2CC2)c1` [TCMDC-136611], the “% Inhibition” value came to -3.968%.

In the case of `O=C(Nc1cccc(N2CCC(NCc3cccnc3)CC2)c1)c1cccc(C(F)(F)F)c1` [TCMDC-124649], the “% Inhibition” value was -0.3933%. As to `O=[N+]([O-])c1ccc2nccnc2c1` [TCMDC-123943], the “% Inhibition” value is given as 28.42%. As for `CCNC(=O)Nc1ccc(-c2cnc(N)c(-c3nc4ccc(OC)cc4[nH]3)c2)cc1` [TCMDC-135321], the “% Inhibition” value is -14.13%.

As to `COc1cccc(-c2nn(C)c3sc(C(=O)NCCN4CCN(c5ccccc5F)CC4)cc23)c1` [TCMDC-123585], the “% Inhibition” value is recorded as -24.43%. `Cc1cnc(C(=O)Nc2cccc(-c3csc(-c4nc5ccccc5[nH]4)c3)c2)cn1` [TCMDC-132401]: the “% Inhibition” value was determined as -83.32%. For the compound `CC12CC3CC(C)(C1)CC(Nc1nc(N4CCOCC4)nc4ccccc14)(C3)C2` [TCMDC-123862], the “% Inhibition” value is -97.33%. As for `O=C(Cc1cnc[nH]1)Nc1ccc(-c2cccc(-c3nc4ccc(F)cc4[nH]3)c2)cc1` [TCMDC-136941], the “% Inhibition” value was 11.61%.

Consider `Cc1noc(=O)c2ccc(NC(=O)C(O)(CSc3ccccc3)CC(C)C)cc12` (stereo not drawn) [TCMDC-135222], for which the “% Inhibition” value is listed as 46.49%. Same read-out and setting: the figure for `CCCNCc1ccc(-c2ccc(CN(CCOC)C(=O)Cc3cccnc3)cc2)nc1` [TCMDC-141528] is 108.8%; for `O=C(Nc1cccc(-c2cccc(F)c2)c1)C1CCN(Cc2ccc(O)cc2)CC1` [TCMDC-124688] it is 48.55%; for `CCc1ccc(C2CCN(CCCCNC(=O)c3ccc(NC(=O)c4ccc(Cl)cc4)cc3)CC2)cc1` [TCMDC-138351] it is 54.3%. On the same count and under the same terms, the figure for `Cc1ccc(C)c(NC(=O)CC2C(=O)N(c3ccccc3)C(=S)N2Cc2ccco2)c1` (stereo not shown) [TCMDC-124000] is 88.68%.

For the compound `Cc1cnc(Nc2ccccc2)nc1N[C@@H](CCCN)C(=O)Nc1ccccc1` [TCMDC-134915], the “% Inhibition” value was 85.94%.

With `COc1ccc2nccc([C@@H](O)CN3CCC(NCc4cc5cccc(OC)c5o4)CC3)c2c1` [TCMDC-140683], the “% Inhibition” value is recorded as -7.327%. As for `CC(=O)Nc1cccc(/C=C/C(=O)N2CCC(N3CCCCC3)CC2)c1` [TCMDC-141128], the “% Inhibition” value stood at 9.67%.

As for `CC(C)CNCc1cccc(-c2ccc(CN(C(=O)c3cccs3)C3CCN(Cc4ccccc4)CC3)cc2)c1` [TCMDC-140569], the “% Inhibition” value worked out at 103.7%. Turning to `O=C(Cc1cnc[nH]1)Nc1cccc(-c2cccc(-c3nc4ccc(F)cc4[nH]3)c2)c1` [TCMDC-136943], the “% Inhibition” value is 10.3%. On to `COc1ccc2nc(NC3=NC(c4ccccn4)(c4ccccn4)C(=O)N3C)[nH]c2c1` [TCMDC-139288], for which the “% Inhibition” value was 10.34%. Still for that read-out and setting: the figure for `c1cc(COc2ccc(C3=NCCN3)cc2)nc(COc2ccc(C3=NCCN3)cc2)c1` [TCMDC-137805] is -1.887%. The same measure, in the same setting: to `CCNc1cc(CC)nc(Nc2ccc(C)cc2)n1` [TCMDC-133992] belongs -2.88%; to `Fc1ccc2[nH]c(-c3cccc(-c4ccc(CNCCN5CCNCC5)cc4)c3)nc2c1` [TCMDC-132863], 90.56%. As to `S=C(NCC1CCCCC1)NC1CCC(CN2CCC(c3c[nH]c4ccccc34)CC2)CC1` (stereo not shown) [TCMDC-140181], the “% Inhibition” value was 104.2%. As to `O=C(N1CCN(c2cccc(C(F)(F)F)c2)CC1)C(Cl)(Cl)Cl` [TCMDC-125655], the “% Inhibition” value is on record as -5.728%. The same measure, in the same setting: to `O=C(NCCc1ccccc1)N(Cc1ccccc1-c1cccc(CNCc2ccc3c(c2)OCO3)c1)C1CCN(Cc2ccccc2)CC1` [TCMDC-140614] belongs 15.63%; to `Cc1ccc(C(=O)Nc2cccc(CN3CCCN(Cc4ccc(O)cc4)CC3)c2)s1` [TCMDC-141858], 30.58%; to `C=Cc1sc(CNCCCNc2cc(=O)c3ccccc3[nH]2)c(C)c1Br` [TCMDC-141064], -9.308%. Same read-out and setting: to `O=c1cc(NCCCNCc2cc3c(Cl)cccc3s2)[nH]c2ccccc12` [TCMDC-140333] belongs -87.93%; to `N#Cc1cncc(-c2nc3c(N4CCC(N5CCCC5)CC4)cccc3n2CCNCc2ccccc2)c1` [TCMDC-133547], 94.76%. The same measure, in the same setting: the figure for `O=C(CCNc1ccnc(NCCc2ccccc2)n1)Nc1ccccc1` [TCMDC-134809] is 42.97%; for `O=C(Nc1cccc(CN2CCN(C(=O)c3cccc(Cl)c3)CC2)c1)c1ccco1` [TCMDC-136322] it is -11.21%. On to `O=C(/C=C/c1ccc(Cl)c(Cl)c1)NCCCCN1CCCN(C(=O)Nc2cc(Cl)cc(Cl)c2)CC1` [TCMDC-135929], for which the “% Inhibition” value is reported as -18.98%. `O=C(/C=C/c1ccc(C(F)(F)F)cc1)NC1CCC(CN2CCC(c3c[nH]c4ccccc34)CC2)CC1` (stereo not shown) [TCMDC-139758]: the “% Inhibition” value (% Inhibition) is 96.79%. Still for that read-out and setting: to `O=C(/C=C/c1ccc(C(F)(F)F)cc1)NC1CCC(CN2CCC(c3c[nH]c4ccccc34)CC2)CC1` (stereo not shown) [TCMDC-139768] belongs 87.3%. For `Cc1ncccc1C(=O)Nc1cccc(-c2cccc(-c3nc4ccc(C(F)(F)F)cc4[nH]3)c2)c1` [TCMDC-136860], the “% Inhibition” value is -20.59%.

For `O=S(=O)(c1cccc(Br)c1)N1CCCCC(c2ccc(C(F)(F)F)cc2)=N1` [TCMDC-134539], the “% Inhibition” value is recorded as -27.96%. `CN1CCN(Cc2nc(-c3ccc4c(Nc5ccc(F)c(O)c5)ccnc4c3)cs2)CC1` [TCMDC-138439]: the “% Inhibition” value is recorded as 95.29%. `COc1ccc2nccc(NCC3(O)CCC(NCc4cc5c(cn4)OCCO5)CC3)c2n1` (stereo not shown) [TCMDC-134312]: the “% Inhibition” value was -33.45%. For `COc1cc(C)ccc1S(=O)(=O)N1CCCCC(c2ccc(C(F)(F)F)cc2)=N1` [TCMDC-134533], the “% Inhibition” value is 19.73%. In the case of `CC(C)N(Cc1ccccc1)C(=O)CN1C(=O)COc2ccc(S(=O)(=O)N3CCCCCC3)cc21` [TCMDC-124755], the “% Inhibition” value is -21.1%. In the case of `C[C@@H]1CC[C@H](NC(=O)[C@H](CC2CCCC2)NC(=O)N2CCNCC2)C(=O)CN1S(=O)(=O)c1ccccn1` [TCMDC-141571], the “% Inhibition” value is on record as 57.62%.

Turning to `CC(C)(CNC(=O)[C@@H]1CCCN(Cc2ccc(Cl)cc2)C1)c1nc(-c2ccc(Cl)c(O)c2)c(-c2ccncc2)[nH]1` [TCMDC-141139], the “% Inhibition” value is given as 5.708%. For the compound `CC(C)(CN)c1nc(-c2ccc(Br)c(O)c2)c(-c2ccncc2)[nH]1` [TCMDC-140680], the “% Inhibition” value is given as -59.77%. Same read-out and setting: the figure for `CN(C)C(=O)CCCn1c(CNCCCNc2cc(=O)c3ccccc3[nH]2)cc2c(Cl)cc(Cl)cc21` [TCMDC-140466] is -27.37%; for `Cc1nccn1Cc1cc(C(C)(C)C)c(O)c(C(C)(C)C)c1` [TCMDC-131329] it is -8.756%. On the same count and under the same terms, to `CNc1ccc(CNCc2cccc(-c3ccc(-c4nc5ccccc5[nH]4)cc3)c2)cc1.O=C(O)C(F)(F)F` [TCMDC-132986] belongs 13.98%; to `Cc1ccc(CNC(=O)c2cc3c(=O)n4cccc(C)c4nc3n(CCN3CCOCC3)c2=N)cc1` [TCMDC-125405], 11.13%.

For `CNC(=O)c1ccccc1Nc1nc(Nc2ccc(C(=O)O)cc2)ncc1Cl` [TCMDC-133803], the “% Inhibition” value amounted to -5.909%. Consider `COc1c(CN2CCCC2)cccc1-c1cc2c(-c3ccc(C(=O)O)c(C(C)C)c3)ccnc2[nH]1` [TCMDC-135050], for which the “% Inhibition” value is on record as 69.12%. Regarding `CCc1cn(C)c2c(N3CCCC3=O)cc(C(=O)N[C@@H](Cc3ccccc3)[C@H](O)CNC(C)(C)c3cccc(C(F)(F)F)c3)cc12` [TCMDC-135197], the “% Inhibition” value is reported as 87.86%. As to `O=C(N[C@@H](Cc1ccccc1)C(=O)NCCN1CCCCC1)c1ccc(O)c(-c2ccc(Cl)c(Cl)c2)c1` [TCMDC-140859], the “% Inhibition” value is 10.94%. On to `COC(=O)C1(NC(=O)c2ccc(-n3nc(C)c(-c4ccccc4)c3N)cc2)CCCC1` [TCMDC-134041], for which the “% Inhibition” value came to 30.38%. With `Cc1cc(NC(=O)c2coc3cc(F)c(N4CC(C)N(C)C(C)C4)cc23)cnc1-c1ccc(C#N)cc1` (stereo not drawn) [TCMDC-141403], the “% Inhibition” value stood at -2.152%. Same read-out and setting: to `COc1ccc(CNCc2cccc(-c3cccc(-c4nc5ccccc5[nH]4)c3)c2)cc1` [TCMDC-132716] belongs -25.62%; to `Cn1nccc1C(=O)NCCNCc1cccc(-c2ccc(-c3nc4ccccc4[nH]3)cc2)c1.O=C(O)C(F)(F)F` [TCMDC-133019], -30.97%; to `O=C(NC1CCCC1)c1ccc(N2CCC(NCc3cc4cc(Cl)ccc4[nH]3)CC2)cc1` [TCMDC-124662], -4.187%. Regarding `Cc1cccc(CN2CCC(Oc3ccc(NC(=O)c4cccs4)cc3Cl)CC2)n1` [TCMDC-133964], the “% Inhibition” value was 24.07%. As for `CC1CCN(CC[C@H]2CCCN2S(=O)(=O)c2cccc(NC(=O)Nc3ccc(C(F)(F)F)cc3)c2)CC1` [TCMDC-141021], the “% Inhibition” value amounted to -52.23%. Still for that read-out and setting: to `COc1ccc(-c2cccc(NC(=O)c3cccc(Cl)c3)c2)cc1CN1CCNCC1` [TCMDC-132613] belongs 106.1%; to `CN1CCCC(CN2CCN(Cc3cccc(-c4ccc(-c5nc6ccc(F)cc6[nH]5)cc4)c3)CC2)C1` (stereo not shown) [TCMDC-133891], 104.2%. Still for that read-out and setting: to `O=C(CCOc1ccccc1)NCC1CCCO1` (stereo not shown) [TCMDC-123513] belongs 13.36%; to `CC1N=C(N)N=C(N)N1OCc1cccc2ccccc12` (stereo not shown) [TCMDC-131595], 37.89%. As for `CC(C)C[C@H](NC(=O)[C@H](Cc1ccccc1)N(C[C@H](Cc1ccccc1)NC(=O)OC(C)(C)C)C(=O)C(F)(F)F)C(=O)NC1CCN(Cc2ccccc2)CC1` [TCMDC-132059], the “% Inhibition” value amounted to -19.61%. In the case of `COc1ccc(CN(C)CCCOc2ccc(NC(=O)c3cccc4c(=O)c5cccc(C)c5[nH]c34)cc2)cc1OC` [TCMDC-131850], the “% Inhibition” value is recorded as 23.76%. For `Cc1cccc2[nH]c(-c3ccc(-c4cccc(NC(=O)Nc5ccccc5)c4)cc3)nc12` [TCMDC-133155], the “% Inhibition” value is on record as 0.6364%. As to `O=C(Nc1ccc(S(=O)(=O)N2CCCCC2)cc1)c1cc(-c2ccccc2O)n[nH]1` [TCMDC-124310], the “% Inhibition” value was -14.76%. For the compound `CCNc1cc(C)nc(Nc2ccc(NC(=O)c3c(F)cccc3Cl)cc2)n1` [TCMDC-124984], the “% Inhibition” value is 3.1%. As for `CCn1c(-c2nonc2N)nc2c(-c3cccc(NC(=O)Nc4cccc(OC)c4)c3)ncc(OCCCN)c21` [TCMDC-136180], the “% Inhibition” value was 96.94%. As for `Cc1ccc(Cn2ncc(N3CCCNCC3)c(Cl)c2=O)cc1NC(=O)Nc1ccc(-c2ccccc2)cc1` [TCMDC-141924], the “% Inhibition” value turned out to be 99.19%.

One may read the % Inhibition as the relative decrease from the control value, in per cent.
